Prx2 Sm inh: Schistosoma Mansoni Peroxiredoxins (Prx2). Schistosoma mansoni peroxiredoxin 2 (Prx2). S. mansoni Prx2 activity coupled to TGR/GSH (TGR is thioredoxin glutathione reductase), NADPH fluorescence loss, qHTS. Potency, µM. 65,000 compounds, 0.07% hits. AID 448, 2006
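Enzyme mix: 100 uM NADPH, 25 nM TGR, 700 uM GSH, 50 nM Prx2 in 100 mM phosphate pH 7.4, 10 mM EDTA, 0.01% Tween-20. 15 min RT with compound; NADPH/GSH added, H2O2 starts reaction; NADPH fluorescence read 8 min.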
AmpC inh det: Promiscuous and Specific Inhibitors of AmpC Beta-Lactamase (assay with detergent). 71,000 compounds, 0.09% hits. P00811. Potency, µM (series often up to 28.7 µM), for the others: at the top dose activity change, negative = inhibition. purified AmpC, nitrocefin hydrolysis with detergent; active = well fitted curve in the direction sought with a large enough effect; inconclusive = small, poorly fitted or top-dose-only effect; note: % is set by controls: 0 for no effect and ±100 for the full control effect
Target sequence (P00811 whole entry, looked up): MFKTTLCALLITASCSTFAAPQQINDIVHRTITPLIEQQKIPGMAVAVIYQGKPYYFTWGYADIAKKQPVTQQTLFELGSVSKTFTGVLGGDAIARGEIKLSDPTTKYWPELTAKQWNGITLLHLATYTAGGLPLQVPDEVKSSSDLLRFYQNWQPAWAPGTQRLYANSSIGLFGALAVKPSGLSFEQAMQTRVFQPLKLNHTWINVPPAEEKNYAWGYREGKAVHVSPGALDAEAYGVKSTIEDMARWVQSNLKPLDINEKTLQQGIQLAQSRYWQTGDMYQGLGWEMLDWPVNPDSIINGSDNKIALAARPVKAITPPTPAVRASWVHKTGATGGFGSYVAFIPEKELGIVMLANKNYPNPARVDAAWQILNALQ
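E. coli AmpC (5.3 nM) in 20 mM phosphate pH 7.0 with 0.01% Triton X-100, preincubated 15 min RT with compound; nitrocefin (2 uL of 800 uM stock) hydrolysis followed by 480 nm absorbance every 20 s over 4 min.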
AmpC nodet inh: Promiscuous and Specific Inhibitors of AmpC Beta-Lactamase (assay without detergent); Potency, µM (titrated, usually from 28.7 µM), for the others: at the highest dose activity change, negative = inhibition; AmpC nitrocefin hydrolysis, absorbance 480 nm, no detergent; AID 585, 2007; 71,000 compounds, 1.8% hits; note: % of control where 0% means no effect
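AmpC in 20 mM phosphate buffer pH 7.0 was preincubated 15 min at room temperature with compounds. Nitrocefin (800 uM stock) was then added and hydrolysis followed at 480 nm every 20 s for 4 min.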
LT uptake inh: qHTS Assay for Anthrax Lethal Toxin Internalization; 70,000 compounds, 0.67% hits; Cells, anthrax lethal toxin internalization, FRET ratio (460/530); Potency, µM (highest dose often 40 µM), inactives show top-dose activity change, negative = inhibition, hits mostly inhibitors; AID 912, 2007; note: % is set by controls: 0 for no effect and ±100 for the full control effect; nearly all actives have a fitted effect of over 50% in size
Starred values were filed as active, the others as inactive; ? = inconclusive; · = no result shown; [ ] = dose if it differs, or a comment. An excerpt weighted towards active compounds, which were near 2.4% of everything screened. Unless noted, calls come from the whole dose curve. Potency is the fitted concentration of half-maximal effect.

SMILES | Prx2 Sm inh | AmpC inh det | AmpC nodet inh | LT uptake inh
O=C(Nc1ccc(Cl)cc1)N(Cc1cccs1)Cc1cccs1 | · | 2% | 5µM* | -21%
COc1ccc(NC(=O)Nc2c(C)n(C)n(-c3ccccc3)c2=O)cc1 | >57 | 28% | 4µM*[single pt active] | -4%
Cc1ccc(-c2csc(N3CCC(C(N)=O)(N4CCCCC4)CC3)n2)cc1 | >57 | 14% | 4µM*[single pt active] | -2%
COC(=O)CS(=O)(=O)c1nnc([C@H](Cc2ccccc2)NC(=O)OC(C)(C)C)o1 | ? | 4µM* | ? | ·
BrCC(Br)C1CCC(Br)C(Br)C1 (centres undefined) | · | 9% | -22% | 16µM*
Cc1ccc(CSc2nnc(Cn3c(=O)sc4ccccc43)n2C)cc1 | >57 | 6% | 26% | -9%
NC(=O)c1cn(-c2ccccc2)nc1-c1cccnc1 | >57 | -2% | -3% | 11%
COC(=O)c1nc2n(n1)C(c1cccc(Cl)c1)C1=C(CCCC1=O)N2 (centres undefined) | >57 | 11% | 4µM*[single pt active] | -4%
COc1ccc(Cn2c(=O)[nH]c3cc(C(=O)NCc4ccc5c(c4)OCO5)ccc3c2=O)cc1 | >57 | -4% | 13µM*[single pt active] | -6%
CC(C)CN(CC(C)C)c1nnc(N)s1 | >57 | 26% | 4µM*[single pt active] | 0%
CCCC(=O)n1nc(-c2ccco2)nc1SCc1ccccc1 | >57 | -7% | 10µM* | -3%
COc1ccc(CNC(=O)c2cc(-c3ccc(OC)c(OC)c3)on2)cc1 | >57 | -2% | 25% | 5%
CCCCCC[C@@H]([C@H](C)O)n1cnc2c(N)ncnc21 | >57 | -2% | 20% | -8%
Cn1c(=O)c2c(ncn2CN2CCN(Cn3cnc4c3c(=O)n(C)c(=O)n4C)CC2)n(C)c1=O | >57 | -2%[5.75 µM] | -1%[5.75 µM] | -17%[8 µM]
O=C(CCc1ccc(S(=O)(=O)N2CCCCC2)cc1)c1nnc(-c2ccccc2)o1 | >57 | -6% | 20µM*[single pt active] | -22%
Cc1ccc2oc(=O)c3cc(C(=O)N4CCN(c5ncccn5)CC4)sc3c2c1 | >57 | 11% | 4µM*[single pt active] | -16%
COc1ccc(CCNc2nc(C)nc3c2oc2ccccc23)cc1OC | >57 | -2% | 101% | 10µM*
C=CCCCCCCC=C | · | 0% | -8% | -11%
COc1cccc(-c2cc(C(=O)Nc3ccc(OC)c(OC)c3)no2)c1 | >57 | -5% | 32% | -13%
O=C(NCCCN1CCOCC1)c1ccc(CS(=O)(=O)c2c(Cl)cccc2Cl)o1 | >57 | 18% | 3.2µM*[single pt active] | -12%
Cc1cc(NC(=O)Cn2c(=O)n(Cc3ccccc3)c(=O)c3ccccc32)no1 | >57 | -1% | 10µM* | -7%
O=C(O)Cc1cc(Cl)ccc1O | >57 | -5%[5.75 µM] | -13%[5.75 µM] | -7%[8 µM]
Cc1nnc(SCCc2ccccc2)[nH]c1=O | >57 | 11% | -19% | 2%
COc1ccccc1-c1nnc(SCC(=O)Nc2c(Cl)cccc2Cl)o1 | >57 | -3% | -14% | 20%
COc1ccc(OC)c(CCNC(=O)CC2Oc3ccccc3NC2=O)c1 (centres undefined) | >57 | 10% | 14% | -7%
CCCn1c(NCc2cc(C)ccc2O)nc2ccccc21 | · | 1% | 3% | -18%
Cc1nn2cc(-c3ccc(Cl)cc3)nc2s1 | >57 | 15% | -8% | -7%
CCCc1cc(C(=O)Nc2sc(C)c(CC)c2C#N)no1 | >57 | 13% | 4µM*[single pt active] | 13µM*
COC(=O)N1CCC2(CC1)CCN(c1cccc(-c3ccccc3)c1)CC2 | >57 | 2% | 18% | 17%
